# KB-3-1 cytotox: kills parental KB-3-1 adenocarcinoma cells; KB-3-1 viability, CellTiter-Glo ATP luminescence, 72 h; Potency, µM (series often up to 46.1 µM), most hits filed as cytotoxic; 400,000 compounds, 1.4% hits; also: % is scaled to controls: 0 for no effect and ±100 for the full control effect; nearly all actives have a fitted effect of over 60% in size
#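 Screening of KB-3-1 cells (DMEM, 10% FBS, phenol-red free) ran from lowest to highest compound concentration; after 72 h at 37 °C viability was read luminescently and curves fitted.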
# SW480 rereplic: DNA re-replication induction in SW480 cells; Potency, µM (doses to about 46.1 µM), inactives show at the top dose re-replication activation, usual class: activators; SW480 DNA re-replication, Hoechst DNA content imaging, 48 h; 340,000 compounds, 1.8% hits; also: % of control where 0% means no effect; nearly all actives have a fitted effect of over 55% in size
#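 Quantitative HTS format with DMSO vehicle controls; 48 hr drug incubation at 37 C, then 40 min Hoechst staining and scanning imager measurement at 405 nm excitation.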
# MCF10A rereplic: inducers of DNA re-replication in MCF 10A breast cells; MCF 10A DNA re-replication, Hoechst nuclear intensity, 48 h; Potency, µM (top dose mostly 46.1 µM), for inactives: at the top dose activity, positive = re-replication, most hits filed as activators; 350,000 compounds, 2.9% hits; also: % of control where 0% means no effect; nearly all actives have a fitted effect of over 50% in size
# HT1080 IDH1KD tx: toxicity to HT-1080 IDH1 knockdown cells (counter line); HT-1080 IDH1 knockdown viability, ATP luminescence, 48 h; Potency, µM (titrated, usually from 46.1 µM), for inactives: at the top dose activity, negative = toxicity, usual class: cytotoxic; 360,000 compounds, 2% hits; AID 686971;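 also: 0% = DMSO wells and -100% = cell-free medium wells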
#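 % activity derives from luminescence (CellTiter-Glo), normalised to DMSO and no-cell wells. HT-1080-IDH1KD cells, 750/well, had 48 h compound exposure at 37 °C.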
# KB-V1 cytotox: KB-V1 MDR subline cytotoxicity | KB-V1 MDR cells viability, CellTiter-Glo, 72 h | Potency, µM (highest dose often 46.1 µM), usual class: cytotoxic | 400,000 compounds, 3.4% hits; also: % is scaled to controls: 0 for no effect and ±100 for the full control effect; nearly all actives have a fitted effect of over 60% in size
#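 Luminescent ATP read-out (CellTiter-Glo, 10 min) measures survival of drug-selected KB-V1 MDR cells after 72 h, 37 degrees C compound exposure. Medium: phenol-red-free DMEM, 10% FBS. Values from fitted concentration-response curves.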
# HT1080-NT tox: kills 2HG-producing HT-1080-NT fibrosarcoma cells | HT-1080-NT fibrosarcoma viability, CellTiter-Glo ATP luminescence, 48 h | Potency, µM (series often up to 46.1 µM), for the others: at the top dose activity, negative = less viability, actives largely listed as cytotoxic | 360,000 compounds, 1.6% hits | AID 686970;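 also: NT is the 2HG producing partner of a matched IDH1 knockdown line; 0% = DMSO-treated cells and -100% = media-only wells without cells; nearly all actives have a fitted effect of over 55% in size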
#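 Toxicity toward the 2HG-producing NT line was scored as %Activity, normalised to DMSO and no-cell wells, from CellTiter-Glo luminescence after 48 hours' treatment.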
# * hit, by the source's call; i = inactive; ? = inconclusive; nt = no result given; [ ] = another dose, or the depositor's remark. Sampled rows, rich in hits. Any-hit rate of the full collection: about 8%. Calls follow the shape of the dose curve; as a rule, active = well fitted curve in the direction sought with a large enough effect; inconclusive = small, poorly fitted or top-dose-only effect, or another doubt; inactive = no such curve, though single readings can be large; an effect the other way counts as inactive or inconclusive. Potency is read from the fitted curve at half-maximal effect.
SMILES,KB-3-1 cytotox,SW480 rereplic,MCF10A rereplic,HT1080 IDH1KD tx,KB-V1 cytotox,HT1080-NT tox
Cc1noc(C)c1Cc1ccc(O)cc1,i,?,-2%,-2%,i,-8%
Cc1cc2c(cc1C)-n1nnnc1C(N1CCN(C(=O)OCc3ccccc3)CC1)C(=O)N2 (stereo not given),?,nt,nt,?,18µM*,?
COCC(C)n1c(C)cc(C(=O)CN2c3cccc4cccc(c34)S2(=O)=O)c1C (stereo not given),i,3%,-8%,1%,i,0%
O=C(NCCCn1ccnc1)c1ccc(N2CCCCCC2)c([N+](=O)[O-])c1,i,?,?,5.8µM*,i,23µM*
Cc1ccc(C)c(NC(=O)CSc2nc(C)cs2)c1,i,-13%,2%,21%,i,2%
COc1cc(/C=N/NC(=O)CCn2cnc(-c3ccccc3)c2-c2ccccc2)ccc1O,i,1%,?,?,i,16µM*
OC(c1ccccc1)(c1ccccc1)C1CCN(CCCOc2ccc3c(c2)CCCC3)CC1,?,nt,nt,13µM*,21µM*,15µM*
Cc1oc(-c2ccc(C(=O)NCCC(C)C)cc2)nc1CS(=O)(=O)c1ccccc1,i,nt,nt,nt,?,nt
Cc1ccc(N2/C(=N/c3nc(C)cc(C)n3)NC(=O)CC2C(=O)O)cc1 (stereo not given),i,14%,18µM*,-4%,i,0%
COc1ccc(NC(=O)C(C)N2c3cccc4cccc(c34)S2(=O)=O)cc1 (stereo not given),i,4%,-23%,-18%,i,-20%
CC(Nc1ccc(F)cc1)=[N+](C)CCNS(=O)(=O)c1ccc(Cl)cc1,?,2%,-8%,2%,?,-13%
COCCNS(=O)(=O)c1cc(-c2nn(C)c(=O)c3ccccc23)ccc1C,i,-4%,0%,-11%,?,-20%
Cc1ccc(NC(=O)Cn2c(=O)n(Cc3nc(-c4ccccc4)no3)c(=O)c3cc4c(cc32)OCO4)cc1C,i,nt,nt,nt,i,nt
Cc1nnc2c3ccccc3c(-c3cccc4ccccc34)nn12,i,-2%,?,8%,12µM*,13%
COc1ccc(CCn2c(-n3nc(C)cc3C)nc3c2c(=O)[nH]c(=O)n3C)cc1,i,?,1.6µM*,?,1.6µM*,?
CCOC(=O)c1c(C)[nH]c(C)c1C(=O)Cn1nnc(-c2ccccc2C)n1,i,12%,21µM*,-21%,16µM*,-5%
CCCc1cc(=O)oc2cc(C)c3c(C(C)(C)C)coc3c12,i,nt,nt,nt,?,nt
CN(C)C(=O)CSc1cccc2cccnc12,?,5.2µM*,?,?,?,?
CCOC(=O)c1[nH]c2c(c1C)C(=O)CC(c1ccco1)C2 (stereo not given),i,0.18µM*,9.2µM*,0.92µM*,i,1µM*
Oc1ccccc1/C=N/Nc1nc2ccccc2o1,?,?,7%,?,?,?
COc1cc([N+](=O)[O-])cc(/C=N/NC(=O)c2cc(C)nc3ccccc23)c1O,?,?,?,13µM*,i,?
CCc1nc(NC(C)(C)C)c2cnn(-c3ccccc3)c2n1,i,?,23µM*,?,i,?
C=CCn1c(=O)n(C(=O)OCC)c2cc(Br)ccc21,i,-1%,-6%,8%,?,6%
COc1ccc(N(CC(=O)Nc2cccc(C)c2)S(=O)(=O)c2c(C)noc2C)cc1,i,3%,5%,3%,i,3%
COc1ccc(-c2ccc3[nH]c4c(c3c2)CCN2C[C@@H]([C@H](C)O)[C@@H](N(C)C(=O)Nc3cc(Cl)cc(Cl)c3)C[C@@H]42)cc1,i,nt,nt,21µM*,?,?
SMILES,KB-3-1 cytotox,SW480 rereplic,MCF10A rereplic,HT1080 IDH1KD tx,KB-V1 cytotox,HT1080-NT tox
O=C(COc1ccc(S(=O)(=O)N2CCOCC2)cc1Cl)NCCCn1ccnc1,i,7.3µM*,?,22%,i,?
O=Cc1nccc2ccccc12,i,15%,?,-2%,i,-3%
CCC(=O)N1CCc2cc(Br)cc(S(=O)(=O)CCC(=O)NCCc3ccc(Cl)cc3)c21,i,nt,nt,nt,i,nt
Cc1cc(C)n2nc(CNS(=O)(=O)c3cccc([N+](=O)[O-])c3)nc2n1,i,8%,2%,4%,i,12%
CCCOc1ccc(Nc2cc(C)nc(C)n2)cc1,i,nt,nt,nt,i,nt
Cc1nc2nc(CNC(=O)c3cccc(F)c3)nn2c(C)c1CCC(=O)Nc1cccc(Cl)c1,i,nt,nt,nt,i,nt
O=C(c1cc2sccc2n1Cc1ccccc1)N1CCc2ccccc21,i,-5%,-7%,?,10µM*,-22%
Cc1nc(NC(=S)NC(=O)c2ccccc2)sc1C(=O)N(C)C,i,-1%,-4%,2%,i,-2%
O=C(C=Cc1ccco1)c1ccco1,i,-4%,6%,10%,?,9%
O=C(COC(=O)c1ccc(N2CCOCC2)c([N+](=O)[O-])c1)Nc1ccc2c(c1)OCO2,?,0%,-2%,26%,8.2µM*,?
COc1ccc(P(=O)(COc2ccc([N+](=O)[O-])cc2)c2ccc(OC)cc2)cc1,i,1%,8%,-3%,4.1µM*,-3%
CCOc1ccc(-c2noc(CCCC(=O)NCC3CCCO3)n2)cc1OC (stereo not given),nt,-3%,-6%,11%,nt,0%
Cc1ccc(S(=O)(=O)CC(CN2CCCCC2)N2CCCCC2)cc1 (stereo not given),?,-1%,?,18µM*,i,18µM*
CC(=O)Nc1nc2c(s1)CCc1ccccc1-2,i,-16%,?,3%,?,8%
COc1ccc(S(=O)(=O)NCC(=O)Nc2ccc3c(c2)OCCO3)cc1OC,i,5%,1%,-4%,i,-1%
CN(C)c1ccc(/C=N\NC(=S)SCN2C(=O)C3CCC(C)(C2=O)C3(C)C)cc1 (stereo not given),i,?,7.3µM*,-3%,i,-9%
CCC(C)(C)n1nnnc1C(c1ccc(C)cc1)N(Cc1ccco1)Cc1cccs1 (stereo not given),?,11%[9.22 µM],?,?,11µM*,-12%
C(=C\c1ccnc2ccccc12)/c1ccc(N2CCN(c3ccc(/C=C/c4ccnc5ccccc45)cc3)CC2)cc1,?,nt,nt,nt,i,nt
COc1ccc(-c2csc(N3CCN(C(=O)c4ccccc4)CC3)n2)cc1,i,-6%,?,0%,16µM*,5%

# Bioassay records from PubChem.
